Laboratory results taken from the supplement of paper PMC10849652.
Of roughly 7,900 targets only a part is listed; those with a hit were picked by preference. About 0.6% of all pairs of compound and target were hits.

The targets below were run with C1CCN(C1)C(=O)NC2=CC=CC(=C2)NC3=NC=C(C(=N3)NCCC4=CN=CN4)Br (assay: log2 fold change, soluble protein after heating vs DMSO (PISA); higher = thermal stabilisation; K562 cells, 10 uM, 30 min; active = over 0.2 and 3.5 SD of the protein, either way, in both replicates (recomputed)).
Summary of the method: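 Aliquots of K562 cells (2×10^6 cells/mL) treated with 10 μM compound for 30 min were heated for 3 min over 48°C-58°C. After pooling and extraction in PBS with 0.5% NP-40 at 4°C, soluble protein from a 21,000xg, 90 min spin was quantified by TMTpro 16plex LC-MS/MS with channel sums equalised. Thermal stability is expressed against control samples, from duplicates, as a log2 fold change.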

Sequence of UniProt Q4G0J3 (Q4G0J3 whole entry, looked up): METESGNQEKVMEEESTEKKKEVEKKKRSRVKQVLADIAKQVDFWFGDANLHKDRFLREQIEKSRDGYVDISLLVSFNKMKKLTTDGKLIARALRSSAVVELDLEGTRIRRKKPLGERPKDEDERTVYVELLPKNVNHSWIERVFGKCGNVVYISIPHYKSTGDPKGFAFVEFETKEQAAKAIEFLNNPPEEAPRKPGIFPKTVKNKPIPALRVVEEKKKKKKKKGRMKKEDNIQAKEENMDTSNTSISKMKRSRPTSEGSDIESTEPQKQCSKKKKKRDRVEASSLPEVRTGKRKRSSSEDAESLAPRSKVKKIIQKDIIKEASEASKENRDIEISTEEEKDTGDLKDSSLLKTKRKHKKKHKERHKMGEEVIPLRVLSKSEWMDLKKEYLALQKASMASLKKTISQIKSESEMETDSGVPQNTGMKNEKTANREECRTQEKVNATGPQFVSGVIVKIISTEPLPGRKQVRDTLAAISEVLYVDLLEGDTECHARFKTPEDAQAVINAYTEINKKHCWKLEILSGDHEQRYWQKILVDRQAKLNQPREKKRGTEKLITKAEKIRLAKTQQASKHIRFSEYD
Sequence of UniProt P45984 (P45984 whole entry, looked up): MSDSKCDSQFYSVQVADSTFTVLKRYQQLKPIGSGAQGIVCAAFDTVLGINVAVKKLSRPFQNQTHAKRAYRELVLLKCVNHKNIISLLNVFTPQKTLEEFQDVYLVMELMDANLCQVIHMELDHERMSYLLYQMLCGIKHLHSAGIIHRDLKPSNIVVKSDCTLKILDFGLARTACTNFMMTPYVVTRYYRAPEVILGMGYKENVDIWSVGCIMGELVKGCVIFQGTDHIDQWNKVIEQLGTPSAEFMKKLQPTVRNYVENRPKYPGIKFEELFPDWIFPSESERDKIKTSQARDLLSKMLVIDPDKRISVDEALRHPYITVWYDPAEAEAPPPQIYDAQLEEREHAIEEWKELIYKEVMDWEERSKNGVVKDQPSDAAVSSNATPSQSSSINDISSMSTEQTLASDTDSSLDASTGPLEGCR
Sequence of UniProt Q8IWA4 (Q8IWA4 whole entry, looked up): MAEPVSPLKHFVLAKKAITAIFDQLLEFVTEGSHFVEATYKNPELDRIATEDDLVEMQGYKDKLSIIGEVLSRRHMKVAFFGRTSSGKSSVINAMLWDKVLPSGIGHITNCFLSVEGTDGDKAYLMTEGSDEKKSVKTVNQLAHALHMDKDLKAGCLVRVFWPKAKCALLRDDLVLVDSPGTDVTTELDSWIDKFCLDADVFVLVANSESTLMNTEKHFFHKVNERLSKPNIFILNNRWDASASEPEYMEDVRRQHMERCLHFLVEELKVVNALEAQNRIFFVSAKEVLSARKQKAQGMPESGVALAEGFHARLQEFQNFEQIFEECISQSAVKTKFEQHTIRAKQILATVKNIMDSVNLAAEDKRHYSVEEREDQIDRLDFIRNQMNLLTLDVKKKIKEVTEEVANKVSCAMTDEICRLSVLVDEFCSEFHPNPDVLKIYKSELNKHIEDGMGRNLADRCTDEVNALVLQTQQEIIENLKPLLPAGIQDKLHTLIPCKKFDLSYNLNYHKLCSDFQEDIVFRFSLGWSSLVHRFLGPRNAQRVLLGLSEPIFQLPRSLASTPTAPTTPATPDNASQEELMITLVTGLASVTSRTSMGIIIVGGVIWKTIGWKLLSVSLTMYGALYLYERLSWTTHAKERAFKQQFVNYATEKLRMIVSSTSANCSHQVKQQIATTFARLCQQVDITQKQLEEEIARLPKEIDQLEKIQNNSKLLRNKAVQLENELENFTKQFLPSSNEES
Sequence of UniProt Q14739 (Q14739 whole entry, looked up): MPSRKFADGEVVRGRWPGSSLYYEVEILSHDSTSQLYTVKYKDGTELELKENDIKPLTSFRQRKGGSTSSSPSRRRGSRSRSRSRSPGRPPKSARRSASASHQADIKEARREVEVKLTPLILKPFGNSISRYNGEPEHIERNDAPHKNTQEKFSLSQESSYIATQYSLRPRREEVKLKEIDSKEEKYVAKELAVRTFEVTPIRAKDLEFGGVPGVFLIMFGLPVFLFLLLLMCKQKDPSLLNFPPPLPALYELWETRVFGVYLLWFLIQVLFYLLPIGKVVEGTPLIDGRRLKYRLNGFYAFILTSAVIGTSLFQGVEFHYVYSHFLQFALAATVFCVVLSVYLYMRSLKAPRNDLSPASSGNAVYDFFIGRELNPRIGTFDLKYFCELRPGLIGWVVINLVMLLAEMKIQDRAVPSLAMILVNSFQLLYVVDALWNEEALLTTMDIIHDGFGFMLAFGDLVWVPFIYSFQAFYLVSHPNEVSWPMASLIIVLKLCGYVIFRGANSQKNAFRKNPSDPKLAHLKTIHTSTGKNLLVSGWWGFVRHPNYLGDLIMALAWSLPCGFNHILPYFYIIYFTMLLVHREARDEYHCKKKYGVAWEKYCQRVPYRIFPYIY
Sequence of UniProt Q9H9P8 (Q9H9P8 whole entry, looked up): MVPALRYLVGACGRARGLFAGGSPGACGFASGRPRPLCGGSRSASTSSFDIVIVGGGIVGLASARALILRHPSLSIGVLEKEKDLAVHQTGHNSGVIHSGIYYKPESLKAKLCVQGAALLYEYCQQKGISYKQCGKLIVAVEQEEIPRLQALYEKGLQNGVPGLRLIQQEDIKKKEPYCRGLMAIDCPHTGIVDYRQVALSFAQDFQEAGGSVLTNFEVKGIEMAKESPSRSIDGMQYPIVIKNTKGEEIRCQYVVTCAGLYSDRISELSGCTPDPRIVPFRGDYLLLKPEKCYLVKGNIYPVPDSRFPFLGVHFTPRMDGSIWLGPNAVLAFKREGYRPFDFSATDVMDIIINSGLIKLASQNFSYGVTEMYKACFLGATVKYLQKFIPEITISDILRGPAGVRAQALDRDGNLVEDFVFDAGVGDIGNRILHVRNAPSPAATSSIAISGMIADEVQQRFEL
Sequence of UniProt Q9NQ29 (Q9NQ29 whole entry, looked up): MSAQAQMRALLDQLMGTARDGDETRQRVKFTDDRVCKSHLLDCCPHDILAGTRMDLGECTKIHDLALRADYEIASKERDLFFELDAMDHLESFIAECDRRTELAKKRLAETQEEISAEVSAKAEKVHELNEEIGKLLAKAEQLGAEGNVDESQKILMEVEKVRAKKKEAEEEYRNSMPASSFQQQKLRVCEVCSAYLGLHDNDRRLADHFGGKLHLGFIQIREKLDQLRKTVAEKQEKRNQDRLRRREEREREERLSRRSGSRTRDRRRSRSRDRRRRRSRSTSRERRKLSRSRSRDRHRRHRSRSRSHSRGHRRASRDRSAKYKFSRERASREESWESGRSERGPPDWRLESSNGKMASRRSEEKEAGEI
Sequence of UniProt Q96LU5 (Q96LU5 whole entry, looked up): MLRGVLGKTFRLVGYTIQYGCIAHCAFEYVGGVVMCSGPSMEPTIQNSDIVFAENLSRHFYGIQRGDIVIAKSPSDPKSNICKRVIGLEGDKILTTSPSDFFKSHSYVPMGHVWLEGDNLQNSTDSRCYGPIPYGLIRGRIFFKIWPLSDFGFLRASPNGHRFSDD
Sequence of UniProt Q8WV07 (Q8WV07 whole entry, looked up): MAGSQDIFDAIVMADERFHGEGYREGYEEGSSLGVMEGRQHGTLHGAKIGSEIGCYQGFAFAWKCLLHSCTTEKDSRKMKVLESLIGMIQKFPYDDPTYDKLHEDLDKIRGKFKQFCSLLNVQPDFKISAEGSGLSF
Sequence of UniProt O14880 (O14880 whole entry, looked up): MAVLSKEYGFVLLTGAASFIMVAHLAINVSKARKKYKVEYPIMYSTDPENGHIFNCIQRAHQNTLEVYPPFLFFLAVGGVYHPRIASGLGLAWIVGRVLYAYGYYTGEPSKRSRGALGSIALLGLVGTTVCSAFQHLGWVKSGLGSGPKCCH
Sequence of UniProt O95568 (O95568 whole entry, looked up): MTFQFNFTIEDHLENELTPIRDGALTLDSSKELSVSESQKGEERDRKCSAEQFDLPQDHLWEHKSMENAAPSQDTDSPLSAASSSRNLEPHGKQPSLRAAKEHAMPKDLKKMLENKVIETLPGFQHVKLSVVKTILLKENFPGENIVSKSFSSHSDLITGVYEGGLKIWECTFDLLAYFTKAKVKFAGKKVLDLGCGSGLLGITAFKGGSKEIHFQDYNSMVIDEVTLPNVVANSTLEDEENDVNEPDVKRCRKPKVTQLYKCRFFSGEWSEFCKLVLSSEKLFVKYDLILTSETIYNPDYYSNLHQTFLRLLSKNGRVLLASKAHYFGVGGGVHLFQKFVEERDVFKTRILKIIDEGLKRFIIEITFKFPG
Sequence of UniProt O95140 (O95140 whole entry, looked up): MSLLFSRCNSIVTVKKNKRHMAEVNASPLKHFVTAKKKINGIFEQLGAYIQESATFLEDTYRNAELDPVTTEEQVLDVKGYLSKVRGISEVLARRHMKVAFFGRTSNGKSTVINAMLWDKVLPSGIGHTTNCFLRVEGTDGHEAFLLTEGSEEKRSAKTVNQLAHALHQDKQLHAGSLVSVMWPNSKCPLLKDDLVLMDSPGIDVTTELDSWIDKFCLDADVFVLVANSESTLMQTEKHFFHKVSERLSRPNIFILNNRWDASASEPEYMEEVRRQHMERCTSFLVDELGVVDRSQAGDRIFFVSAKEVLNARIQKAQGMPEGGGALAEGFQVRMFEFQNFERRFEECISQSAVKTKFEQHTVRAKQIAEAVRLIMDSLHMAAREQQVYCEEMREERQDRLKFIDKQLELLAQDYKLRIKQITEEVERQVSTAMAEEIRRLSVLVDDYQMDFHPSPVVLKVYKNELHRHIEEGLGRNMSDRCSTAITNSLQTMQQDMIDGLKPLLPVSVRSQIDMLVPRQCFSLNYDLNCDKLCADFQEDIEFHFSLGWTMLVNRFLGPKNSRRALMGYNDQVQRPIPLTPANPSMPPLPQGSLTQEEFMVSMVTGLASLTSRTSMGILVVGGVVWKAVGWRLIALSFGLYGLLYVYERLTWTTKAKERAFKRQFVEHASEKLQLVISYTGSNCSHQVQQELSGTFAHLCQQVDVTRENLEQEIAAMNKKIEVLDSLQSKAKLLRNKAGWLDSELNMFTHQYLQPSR

log2 fold change, inactive:
MAPK9 (UniProt P45984) 0.063
MGST3 (UniProt O14880) 0.019
INTS7 (UniProt Q9NVH2) -0.091
LARP1 (UniProt Q6PKG0) 0.046
KDM5D isoform 3 (UniProt Q9BY66) 0.035
MAP2K1 (UniProt Q02750) -0.002
MAP3K20 (UniProt Q9NYL2) -0.046
LUC7L3 (UniProt O95232) -0.002
LBR (UniProt Q14739) 0.037
L2HGDH (UniProt Q9H9P8) -0.005
KDM3B (UniProt Q7LBC6) -0.03
LUC7L2 (UniProt Q9Y383) -0.03
MFN2 (UniProt O95140) -0.016
IPO9 (UniProt Q96P70) -0.02
LSR (UniProt Q86X29) -0.038
MAP4 (UniProt P27816) -0.025
LARP7 isoform 3 (UniProt Q4G0J3) -0.052
MFF (UniProt Q9GZY8) 0.007
METTL18 (UniProt O95568) 0.028
ILF3 isoform 7 (UniProt Q12906) 0.054
LAMP2 (UniProt P13473) -0.013
LRPPRC (UniProt P42704) -0.133
MAPKAPK3 (UniProt Q16644) 0.021
MDC1 (UniProt Q14676) -0.139
MAPKAPK5 (UniProt Q8IW41) -0.033
KRAS isoform 2 (UniProt P01116) 0.045
LTO1 (UniProt Q8WV07) -0.032
MEAK7 (UniProt Q6P9B6) -0.042
KPNA6 (UniProt O60684) 0.017
LSS (UniProt P48449) 0.005
MARK3 (UniProt P27448) -0.221
KIFBP (UniProt Q96EK5) 0.014
LUZP1 (UniProt Q86V48) -0.06
MARK2 (UniProt E9PC69) -0.227
IRF2BPL (UniProt Q9H1B7) -0.041
MFN1 (UniProt Q8IWA4) 0.025
LUC7L (UniProt Q9NQ29) -0.016
IMMP1L (UniProt Q96LU5) 0.041
IL27RA (UniProt Q6UWB1) -0.011
